Where “and” joins values, the source holds several entries; their conditions need not be identical. Identical values can stand only once. Where a structure was tested more than once in an assay, its records may differ in their call. Calls of active or inactive are those of the source. The calls were made as follows: active = hit-call score of the fitted dose curve at least 0.9, where 1 is the maximum; inactive = score below 0.9.

Read-out in assay [1]: Urokinase-type plasminogen activator receptor (uPAR), PLAUR (gene 5329)
Put plainly: BSK_BE3C_uPAR: BioMAP Diversity Plus: BE3C Assay for Urokinase-type plasminogen activator receptor (uPAR) Biomarker Activity (AID 2283039).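 As to outcome: uPAR protein level measured by ELISA on the cells; cells exposed to compound for one day before measurement.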 The note with it: primary human bronchial epithelial cells; actives raise or lower the signal. In a few lines:
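Chemically treated human bronchial epithelial cells (lung primary) are assayed for uPAR by ELISA after 24 h, with data fitted in both directions using DMSO as negative control.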

Read-out in assay [2]: Interleukin-6 (IL6), IL6 (gene 3569)
Description: BSK_CASM3C_IL6: BioMAP Diversity Plus: CASM3C Assay for Interleukin-6 (IL6) Biomarker Activity for (AID 2283040). To be noted: primary human coronary artery smooth muscle cells; actives raise or lower the signal.

Read-out in assay [3]: Tissue plasminogen activator (tPA), PLAT (gene 5327)
Put plainly: BSK_BE3C_tPA: BioMAP Diversity Plus: BE3C Assay for Tissue plasminogen activator (tPA) Biomarker Activity (AID 2283041).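 Also: tPA level quantified by ELISA one day after compound addition.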 To be noted: primary human bronchial epithelial cells; actives raise or lower the signal. In a few lines: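 Using human lung primary bronchial epithelial cells, tPA was measured by ELISA 24 h after dosing; data fitted relative to DMSO.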

Read-out in assay [4]: Interleukin-8 (IL8), CXCL8 (gene 3576)
Description: BSK_CASM3C_IL8: BioMAP Diversity Plus: CASM3C Assay for Interleukin-8 (IL8) Biomarker Activity (AID 2283042).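 Also: IL-8 protein level quantified by ELISA.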 The note with it: primary human coronary artery smooth muscle cells; actives raise or lower the signal.

Read-out in assay [5]: Human Leukocyte Antigen - DR isotype (HLADR), HLA-DRA (gene 3122)
Put plainly: BSK_CASM3C_HLADR: BioMAP Diversity Plus: CASM3C Assay for Human Leukocyte Antigen - DR isotype (HLADR) Biomarker Activity (AID 2283043).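 Also: cell-surface HLA-DR protein level quantified by ELISA.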 To be noted: primary human coronary artery smooth muscle cells; actives raise or lower the signal.

Read-out in assay [6]: Macrophage colony-stimulating factor (MCSF), CSF1 (gene 1435)
Description: BSK_CASM3C_MCSF: BioMAP Diversity Plus: CASM3C Assay for Macrophage colony-stimulating factor (MCSF) Biomarker Activity (AID 2283044).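 Also: M-CSF protein amount quantified by ELISA after 24 h exposure.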 The note with it: primary human coronary artery smooth muscle cells; actives raise or lower the signal.

Read-out in assay [7]: Low-density lipoprotein receptor (LDLR), LDLR (gene 3949)
Put plainly: BSK_CASM3C_LDLR: BioMAP Diversity Plus: CASM3C Assay for Low-density lipoprotein receptor (LDLR) Biomarker Activity (AID 2283045).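 Also: LDLR protein level on the cell surface quantified by ELISA.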 The note with it: primary human coronary artery smooth muscle cells; actives raise or lower the signal.

Read-out in assay [8]: Monocyte Chemoattractant Protein-1 (MCP1), CCL2 (gene 6347)
Description: BSK_CASM3C_MCP1: BioMAP Diversity Plus: CASM3C Assay for Monocyte Chemoattractant Protein-1 (MCP1) Biomarker Activity (AID 2283046).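 Also: MCP-1 level quantified by ELISA 24 h after dosing.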 The note with it: primary human coronary artery smooth muscle cells; actives raise or lower the signal.

A short description of assay [9]: BSK_CASM3C_Proliferation: Cell Proliferation Assessment in the BioMAP Diversity Plus: CASM3C Assay (AID 2283047).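 Also: sulforhodamine B total protein stain as relative cell number at 560 nm; sub-confluent cells exposed 48 h before staining; fitted both ways against DMSO so gain or loss of cell number.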 The note with it: primary human coronary artery smooth muscle cells.
Read-out in assay [10]: Monokine induced gamma interferon (MIG), CXCL9 (gene 4283)
Put plainly: BSK_CASM3C_MIG: BioMAP Diversity Plus: CASM3C Assay for Monokine induced gamma interferon (MIG) Biomarker Activity (AID 2283048).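 Also: MIG protein level measured by ELISA.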 The note with it: primary human coronary artery smooth muscle cells; actives raise or lower the signal.

Read-out in assay [11]: serum amyloid A (SAA), SAA1 (gene 6288)
Description: BSK_CASM3C_SAA: BioMAP Diversity Plus: CASM3C Assay for serum amyloid A (SAA) Biomarker Activity (AID 2283049).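 Also: SAA protein level quantified by ELISA.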 To be noted: primary human coronary artery smooth muscle cells; actives raise or lower the signal.

Assay [12] is described as follows: BSK_CASM3C_SRB: Viability Assessment in the BioMAP Diversity Plus: CASM3C Assay (AID 2283050).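 Also: total protein by SRB staining as cytotoxicity measure in parallel cultures; cells exposed to compound for 24 h.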 To be noted: primary human coronary artery smooth muscle cells.
Read-out in assay [13]: Thrombomodulin, THBD (gene 7056)
Put plainly: BSK_CASM3C_Thrombomodulin: BioMAP Diversity Plus: CASM3C Assay for Thrombomodulin Biomarker Activity (AID 2283051).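 Also: thrombomodulin protein level measured by ELISA 24 h after dosing.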 To be noted: primary human coronary artery smooth muscle cells; actives raise or lower the signal.

Read-out in assay [14]: Tissue Factor, F3 (gene 2152)
Description: BSK_CASM3C_TissueFactor: BioMAP Diversity Plus: CASM3C Assay for Tissue Factor Biomarker Activity (AID 2283052).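 Also: cell surface tissue factor protein level read by ELISA.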 To be noted: primary human coronary artery smooth muscle cells; actives raise or lower the signal.

Read-out in assay [15]: Interferon-gamma inducible Protein 10 (IP10), CXCL10 (gene 3627)
Put plainly: BSK_hDFCGF_IP10: BioMAP Diversity Plus: hDFCGF Assay for Interferon-gamma inducible Protein 10 (IP10) Biomarker Activity (AID 2283053). The note with it: primary human foreskin fibroblasts; actives raise or lower the signal. The essentials:
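Chemical-treated human skin fibroblasts (primary) were sampled at 24 h for IP-10 by ELISA. Both increases and decreases relative to DMSO were scored.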

Read-out in assay [16]: Urokinase-type plasminogen activator receptor (uPAR), PLAUR (gene 5329)
Description: BSK_CASM3C_uPAR: BioMAP Diversity Plus: CASM3C Assay for Urokinase-type plasminogen activator receptor (uPAR) Biomarker Activity (AID 2283054).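 Also: cell-surface uPAR protein level quantified by ELISA.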 The note with it: primary human coronary artery smooth muscle cells; actives raise or lower the signal.

Read-out in assay [17]: Vascular cell adhesion molecule 1 (VCAM1), VCAM1 (gene 7412)
Description: BSK_CASM3C_VCAM1: BioMAP Diversity Plus: CASM3C Assay for Vascular cell adhesion molecule 1 (VCAM1) Biomarker Activity (AID 2283055).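 Also: VCAM-1 protein level quantified by ELISA on the cells.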 To be noted: primary human coronary artery smooth muscle cells; actives raise or lower the signal.

Read-out in assay [18]: Collagen III, COL3A1 (gene 1281)
Put plainly: BSK_hDFCGF_CollagenIII: BioMAP Diversity Plus: hDFCGF Assay for Collagen III Biomarker Activity (AID 2283056). To be noted: primary human foreskin fibroblasts; actives raise or lower the signal. In a few lines:
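ELISA readout of Collagen III in human dermal (foreskin) fibroblasts, taken 24 h post-treatment. Gain or loss relative to DMSO vehicle fitted in both directions.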

Read-out in assay [19]: Epidermal growth factor receptor (EGFR), EGFR (gene 1956)
Description: BSK_hDFCGF_EGFR: BioMAP Diversity Plus: hDFCGF Assay for Epidermal growth factor receptor (EGFR) Biomarker Activity (AID 2283057). The note with it: primary human foreskin fibroblasts; actives raise or lower the signal. In a few lines:
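Cell-based multiplexed assay in primary human foreskin fibroblasts. EGFR is read by ELISA 24 h after treatment and compared with DMSO controls.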

Read-out in assay [20]: Interleukin-8 (IL8), CXCL8 (gene 3576)
Put plainly: BSK_hDFCGF_IL8: BioMAP Diversity Plus: hDFCGF Assay for Interleukin-8 (IL8) Biomarker Activity (AID 2283058). To be noted: primary human foreskin fibroblasts; actives raise or lower the signal. The essentials:
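IL-8 levels read by ELISA at 24 hours after dosing human skin fibroblast cultures. Parallel SRB staining assessed overt cytotoxicity, and gain or loss of signal was fitted against DMSO control.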

For `CNC(=O)ON=CC(C)(C)SC`, the result in assay [1], in assay [2], in assay [3], in [4], in assay [5] and in [6] was inactive. Moreover, the result in [7], in [8], in assay [9], in assay [10], in assay [12] and in assay [13] was inactive. Besides, the result in [14], in assay [17], in assay [18], in assay [19] and in assay [20] was inactive. The AC50 in assay [11] was 1.35 µM (active); in assay [15], 5.4 µM (active); in assay [16], 0.148 µM (active).
Take `OC(c1ccc(Cl)cc1)(c1cncnc1)c1ccccc1Cl` (stereo unspecified): the result in [1], in assay [2], in assay [3], in assay [4], in assay [5] and in [6] was inactive. Also, the result in [7], in [8], in [10], in [11], in assay [12] and in assay [14] was inactive. Moreover, the outcome in [15], in assay [16], in assay [17], in [18], in assay [19] and in assay [20] was inactive. The AC50 in assay [9] is 27.6 µM (active); in [13], 16.6 µM (active).
In the case of `CCOC(=O)C(Cl)Cc1cc(-n2nc(C)n(C(F)F)c2=O)c(F)cc1Cl` (stereo unspecified), the result in assay [1], in assay [2], in assay [3], in assay [4], in [5] and in [6] was inactive. Also, the outcome in assay [7], in [8], in [9], in assay [10], in [11] and in assay [12] was inactive. Also, the result in [13], in assay [14], in assay [15], in assay [16], in assay [17] and in assay [18] was inactive. Also, the outcome in assay [19] and in [20] was inactive.
`C=CCC1=C(C)C(OC(=O)C2C(C=C(C)C)C2(C)C)CC1=O` (stereo unspecified): the AC50 in assay [1] is 0.223 µM (active); in assay [5], 31.7 µM (active) and 32 µM (active) and 27.9 µM (active); in assay [7], 16.8 µM (active) and 21 µM (active); in [9] it was 34.4 µM (active) [middle of 4 runs]; in assay [11], 4.17 µM (active); in assay [13] it was 16.6 µM (active) and 26.3 µM (active) and 21 µM (active). For the same compound, the AC50 in assay [15] is 31.7 µM (active) [middle of 4 runs]; in [17], 32.5 µM (active); in assay [18], 21 µM (active) [middle of 4 runs]; in assay [20], 40.3 µM (active) [middle of 4 runs]. Also, the result in assay [1], in assay [2], in [3], in assay [4], in assay [5] and in assay [6] was inactive. In addition, the result in assay [7], in assay [8], in assay [10], in assay [11], in assay [12] and in [13] was inactive. Also, the outcome in assay [14], in [16], in [17] and in assay [19] was inactive.
Regarding `CCOP(=S)(OCC)SCn1c(=O)oc2cc(Cl)ccc21`, the AC50 in assay [1] is 0.147 µM (active); in assay [4], 4.25 µM (active); in assay [13] it was 19.9 µM (active); in [18], 20 µM (active). Further, the result in assay [2], in [3], in assay [5], in assay [6], in assay [7] and in assay [8] was inactive. Also, the result in [9], in assay [10], in [11], in [12], in [14] and in assay [15] was inactive. Also, the result in [16], in [17], in assay [19] and in [20] was inactive.

Broadly, the AC50 is the concentration at which the activity in the assay is half-maximal.

The record behind these values is PubChem BioAssay (EPA / NIEHS).
